# Assay results as given in the supplement of paper PMC9135407.
# Values joined by “and” are separate entries in the source; they are usually repeats but may differ in a detail not shown here. Identical values can stand only once. Counter-ions that a name gives are not always drawn. Out of some 5,800 compounds screened, about 620 (11%) showed activity. The entries come from a sample that favours actives as a whole. Unmarked numbers belong to inactive results.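 Rule for the calls: active = score above a cut-off or among the top three wells of a plate; in these data no inactive exceeds 0.85.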
# Test system: primary human hepatic stellate cells (donor 1)
# Assay: scaled lipid accumulation score (0 = DMSO-like, 1 = nortriptyline-like); higher = stronger HSC inactivation (lipid re-accumulation), active = hit call of the paper
# Conditions: 48 h
# [1] = library stock concentration: 10 mM
# [2] = library stock concentration: 1 mM
# [3] = library stock concentration: 3.33 mM
smiles,measurement,setting,value
CN(C)[C@@H]1C(O)=C(C(=O)NCN2CCCC2)C(=O)[C@@]2(O)C(O)=C3C(=O)c4c(O)cccc4[C@@](C)(O)[C@H]3C[C@@H]12 [Rolitetracycline],scaled lipid accumulation score,,≤ 0
CN(C)[C@@H]1C(O)=C(C(=O)NCN2CCCC2)C(=O)[C@@]2(O)C(O)=C3C(=O)c4c(O)cccc4[C@@](C)(O)[C@H]3C[C@@H]12,scaled lipid accumulation score,[1],≤ 0
CC(=O)N(OCc1ccccc1)[C@H]1c2cc(C#N)ccc2OC(C)(C)[C@H]1O,scaled lipid accumulation score,[1],≤ 0
N[C@@H]1CCN(O)C1=O,scaled lipid accumulation score,[1],≤ 0
CCCCCCCCCCCCCCCC(=O)NC[C@@H](C)O [R-Palmitoyl-(2-methyl) Ethanolamide],scaled lipid accumulation score,[2],≤ 0
COc1ccc2c(c1OC)C(=O)O[C@@H]2[C@H]1c2c(cc3c(c2OC)OCO3)CCN1C [Noscapine],scaled lipid accumulation score,,≤ 0
COc1cc2c3cc1Oc1c(OC)c(OC)cc4c1[C@@H](Cc1ccc(OC(=O)c5ccc([N+](=O)[O-])cc5)c(c1)Oc1ccc(cc1)C[C@@H]3N(C)CC2)N(C)CC4 [E6 berbamine],scaled lipid accumulation score,library stock concentration: 6.6 mM,0.933 (active)
COc1cc2c(c(OC)c1OC)-c1c(cc3c(c1OC)OCO3)CC(C)C(C)C2 (centres undefined) [Schisandrin B (Sch B)],scaled lipid accumulation score,[3],≤ 0
same,scaled lipid accumulation score,[1],≤ -0.001
COc1ccc2cc1Oc1ccc(cc1)C[C@H]1c3cc(c(OC)cc3CCN1C)Oc1c(OC)c(OC)cc3c1[C@H](C2)N(C)CC3 [Tetrandrine],scaled lipid accumulation score,,0.685
same,scaled lipid accumulation score,[3],0.783
same,scaled lipid accumulation score,[1],0.45
COc1ccc2cc1Oc1ccc(cc1)C[C@@H]1c3c(cc4c(c3Oc3cc5c(cc3OC)CCN(C)[C@H]5C2)OCO4)CCN1C [Cepharanthine],scaled lipid accumulation score,[3],1.03 (active)
COc1cc2c(cc1OC)[C@@H]1Cc3ccc(OC)c(OC)c3CN1CC2 [Rotundine],scaled lipid accumulation score,[3],≤ 0
same,scaled lipid accumulation score,[1],≤ 0
COc1ccc2cc1Oc1ccc(cc1)C[C@H]1c3cc(c(OC)cc3CCN1C)Oc1c(OC)c(OC)cc3c1[C@H](C2)N(C)CC3 [Tetrandine],scaled lipid accumulation score,library stock concentration: 8 mM,0.535
COc1ccc2cc1Oc1ccc(cc1)C[C@H]1c3c(cc4c(c3Oc3cc5c(cc3OC)CCN(C)[C@@H]5C2)OCO4)CCN1C [Cepharanthine] [listing 1 of 2 here],scaled lipid accumulation score,[1],0.944 (active)
COc1ccc2c(c1OC)C(=O)O[C@@H]2[C@H]1c2c(cc3c(c2OC)OCO3)CCN1C [Noscapine hydrchloride],scaled lipid accumulation score,[1],≤ -0.055
COc1cc2c3cc1Oc1cc(ccc1O)C[C@@H]1c4c(cc(OC)c(O)c4Oc4ccc(cc4)C[C@@H]3N(C)CC2)CC[N+]1(C)C [Tubocurarine chloride],scaled lipid accumulation score,library stock concentration: 3.1 mM,≤ 0
COc1ccc2cc1Oc1ccc(cc1)C[C@H]1c3c(cc4c(c3Oc3cc5c(cc3OC)CCN(C)[C@@H]5C2)OCO4)CCN1C [Cepharanthine] [listing 2 of 2 here],scaled lipid accumulation score,[1],0.689
COc1ccc2c(c1OC)C(=O)O[C@@H]2[C@H]1c2c(cc3c(c2OC)OCO3)CCN1C [Noscapine hydrochloride],scaled lipid accumulation score,library stock concentration: 4.4 mM,0.008
same,scaled lipid accumulation score,[1],0.011 and 0.074
Cc1cc(C(N)=O)ccc1-n1c(CCC(=O)O)ccc1-c1ccc(-n2ccnc2)cc1,scaled lipid accumulation score,[3],≤ -0.009
same,scaled lipid accumulation score,[1],≤ 0
"O=C(O)c1ccc2c(c1)CCCC2 [5,6,7,8-tetrahydro-2-Naphthoic Acid]",scaled lipid accumulation score,[2],≤ 0
CS(=O)(=O)c1ccc(Cn2c3c(c4cc(F)cc(F)c42)CCCC3CC(=O)O)cc1 (centres undefined),scaled lipid accumulation score,[1],≤ -0.006
O=C(O)c1ccc2c(c1)nc(Nc1cccc(Cl)c1)c1ccncc12,scaled lipid accumulation score,library stock concentration: 400 uM,≤ -0.005
same,scaled lipid accumulation score,library stock concentration: 2 mM,≤ -0.005
same,scaled lipid accumulation score,[1],≤ -0.005
O=C(O)c1ccc2c(c1)nc(Nc1cccc(Cl)c1)c1ccncc12 [CX-4945 (Silmitasertib)],scaled lipid accumulation score,[3],≤ 0
same,scaled lipid accumulation score,[1],≤ 0
OC[C@H]1O[C@H]([S-])[C@H](O)[C@@H](O)[C@@H]1O.[Au+] [Aurothioglucose],scaled lipid accumulation score,library stock concentration: 5.1 mM,0.336
same,scaled lipid accumulation score,[1],0.397
"Oc1cc(O)c2c(c1)O[C@H](c1ccc(O)c(O)c1)[C@@H](O)C2 (racemic) [Catechin-(+,-) hydrate]",scaled lipid accumulation score,,≤ 0
CCCCCCCCCCCCCCCCOCC(CO)OC (centres undefined) [1-Hexadecyl-2-O-methyl-glycerol],scaled lipid accumulation score,[2],0.003
"CCCCC(C)(C)[C@H](O)C=C[C@H]1[C@H](O)CC(=O)[C@@H]1CCCCCCC(=O)O [16,16-dimethyl Prostaglandin E1]",scaled lipid accumulation score,[2],≤ 0
CCC(O)/C=C/C=O (centres undefined) [4-hydroxy Hexenal],scaled lipid accumulation score,[2],≤ 0
CCCCC[C@H](O)/C=C/[C@H]1[C@H](O)CC(=O)[C@@H]1CCCCCCC(=O)NCCO [Prostaglandin E1 Ethanolamide],scaled lipid accumulation score,[2],≤ 0
O=c1cc(-c2ccc(O)cc2)oc2cc(O[C@@H]3O[C@H](CO)[C@@H](O)[C@H](O)[C@H]3O)cc(O)c12 [Cosmosiin],scaled lipid accumulation score,[1],0.333
CC(C)=CCC/C(C)=C\CO [Nerol],scaled lipid accumulation score,[1],≤ 0
CC(C)=CCC/C(C)=C/CC/C(C)=C/CC[C@]1(C)CCc2cc(O)c(C)c(C)c2O1 [.gamma.-Tocotrienol],scaled lipid accumulation score,[2],≤ 0
CC12CC3CC(C)(C1)CC(N)(C3)C2 [Memantine hydrochloride],scaled lipid accumulation score,library stock concentration: 9.3 mM,0.689
same,scaled lipid accumulation score,[1],0.344 and 0.653 and 0.597
CC12CC3CC(C)(C1)CC(N)(C3)C2 [Memantine HCl],scaled lipid accumulation score,[3],0.012
same,scaled lipid accumulation score,[1],0.415
CC12CC3CC(C)(C1)CC(N)(C3)C2.Cl [Memantine hydrochloride],scaled lipid accumulation score,[1],1.05 (active)
NC12CC3CC(CC(C3)C1)C2 [Amantadine HCl],scaled lipid accumulation score,[3],≤ 0
same,scaled lipid accumulation score,[1],0.042
NC12CC3CC(CC(C3)C1)C2 [Adamantamine fumarate],scaled lipid accumulation score,,0.029
CC12CC3CC(C)(C1)CC(N)(C3)C2,scaled lipid accumulation score,[1],0.869 (active)
NC12CC3CC(CC(C3)C1)C2 [Symmetrel],scaled lipid accumulation score,[1],0.158
CC12CC3CC(C)(C1)CC(N)(C3)C2 [Memantine Hydrochloride],scaled lipid accumulation score,,0.399
NC12CC3CC(CC(C3)C1)C2 [Amantadine hydrochloride],scaled lipid accumulation score,[1],0.29 and 0.659
same,scaled lipid accumulation score,library stock concentration: 10.7 mM,0.031
